Bioassay records deposited in PubChem BioAssay by Sanford-Burnham Center for Chemical Genomics.
An excerpt weighted towards active compounds, which were near 3% of everything screened.
SENP8 block-1: inhibitors of human SENP8 protease. AID 602440. recombinant SENP8, Nedd8 substrate fluorescence. 360,000 compounds, 0.64% hits. Q96LD8. inhibition, % at 20 µM; in the data active = inhibition mostly above about 40%, no sharp cut-off; inactive = mostly below about 27%
Target sequence (Q96LD8 whole entry, looked up): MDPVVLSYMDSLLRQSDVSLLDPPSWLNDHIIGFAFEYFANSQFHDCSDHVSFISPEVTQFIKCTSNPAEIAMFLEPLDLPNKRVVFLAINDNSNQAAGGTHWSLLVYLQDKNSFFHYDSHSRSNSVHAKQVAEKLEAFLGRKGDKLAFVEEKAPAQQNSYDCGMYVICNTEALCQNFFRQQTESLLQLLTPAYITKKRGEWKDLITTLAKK
TRAIL sens C8: caspase-8 TRAIL sensitization. NB7+C8 cells + TRAIL, ATPlite viability luminescence. inhibition (viability loss, TRAIL sensitization), % at 10 µM. 360,000 compounds, 1% hits. AID 624354;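 active = compounds causing at least 50% loss of cell viability in the single-dose screen, relative to plate controls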
SENP6 inh: SENP6 protease inhibition; AID 2599; 330,000 compounds, 1.8% hits; Q9GZR1; inhibition, % at 10 µM; Recombinant SENP6 catalytic domain, aminoluciferin luminescence;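 active = inhibition above about 50% at the single tested dose, limit read from the data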;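 also: plate controls were DMSO wells with enzyme for no effect and DMSO wells lacking enzyme for full effect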
SENP7 block: SENP7 protease inhibition. AID 434973. 330,000 compounds, 1.5% hits. recombinant SENP7, Z-RLRGG-aminoluciferin luminescence, 40 min. inhibition, % at 5 µM. Q9BQF6;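 active = inhibition above about 50% at the single test dose, limit read from the data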;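 also: plate controls were DMSO with enzyme for no effect and no enzyme buffer wells for full effect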
Target sequence (Q9BQF6 706-1050 limits assumed): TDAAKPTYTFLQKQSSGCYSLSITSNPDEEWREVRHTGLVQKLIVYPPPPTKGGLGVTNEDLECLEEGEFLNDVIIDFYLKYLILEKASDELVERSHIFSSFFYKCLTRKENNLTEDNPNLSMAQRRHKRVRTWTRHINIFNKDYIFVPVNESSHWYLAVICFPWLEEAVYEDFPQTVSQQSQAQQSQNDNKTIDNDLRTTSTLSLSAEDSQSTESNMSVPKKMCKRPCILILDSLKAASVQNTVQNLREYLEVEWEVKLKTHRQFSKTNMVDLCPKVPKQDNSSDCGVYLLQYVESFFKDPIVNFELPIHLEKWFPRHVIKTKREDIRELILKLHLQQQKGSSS
SENP8 block-2: inhibitors of human SENP8 protease; 330,000 compounds, 1.2% hits; purified SENP8, Z-RLRGG-aminoluciferin cleavage, luminescence; Q96LD8; inhibition, % at 10 µM; in the data active = inhibition above about 50%
PPC-1+TRAIL kill: PPC-1 cancer cell killing with TRAIL present; cell killing (% activity), % at 4 µM or 5 µM; 220,000 compounds, 0.41% hits; PPC-1 cells + TRAIL, ATPLite viability luminescence;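 active = cell killing above 50% in the first pass at 4 µM, then a duplicate retest at 5 µM averaging 50% or more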;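 also: plate controls were cells with TRAIL plus DMSO for no effect and medium-only wells lacking cells for full effect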
Active calls of the source: *; i = inactive; . = not tested or not shown.

SMILES	SENP8 block-1	TRAIL sens C8	SENP6 inh	SENP7 block	SENP8 block-2	PPC-1+TRAIL kill
Cc1ccc(-c2ccc(/C=N/NC(=O)c3ccccc3O)o2)cc1	.	.	58*	54*	27	16
O=C1CC(c2ccccc2)Oc2cc(O)cc(O)c21 (centres undefined)	2	0	26	17	36	22
COc1cc2c(cc1OC)CN(C(C)C(=O)Nc1ccc(NC(C)=O)cc1)CC2 (centres undefined)	18	-12	-16	4	-1	21
CCOC(=O)COc1cc2oc(=O)cc(C)c2cc1[N+](=O)[O-]	24	-6	-11	-4	5	-14
O=C(c1cccs1)N1C[C@@H](n2cc(C3CC3)nn2)[C@H](O)C[C@@H]1c1ccc(Cl)cc1	3	-3	.	.	.	.
Cc1cc(C)c(S(=O)(=O)/N=C2\C=C(Nc3ccc(C(=O)O)cc3)C(=O)c3ccccc32)c(C)c1	57*	58*	89*	42	88*	.
CN(C)c1cccc(C(=O)N/N=C/c2ccsc2)c1	-76	58*	-8	4	-10	31
Cc1cc(NC(=S)Nc2cccc3ccccc23)n[nH]1	-138	-14	-4	5	-11	16
COc1ccc(C(CNC(=O)Cc2c(F)cccc2Cl)N2CCCCC2)cc1 (centres undefined)	3	3	16	5	6	7
O=C(Nc1ccc(S(=O)(=O)Nc2ncccn2)cc1)C1CC(=O)N(c2ccc(Cl)cc2)C1 (centres undefined)	-2	-5	-3	5	13	.
Cc1cc(=O)n2[nH]c(=O)c(N=Nc3ccccc3)c2[nH]1	40	-4	36	8	18	7
O=c1c2[nH]c3ccccc3c2ncn1C1CCCCC1	5	69*	-25	1	-12	16
Cc1ccccc1Nc1c(-c2ccc(N3CCOCC3)cc2)nc2cnccn12	i	48*	-11	8	-2	34
CC(=O)N(C)C1=C(O)c2ccccc2C(=O)C1=O	85*	10	15	14	-1	6
Cc1ccc(-c2nc(N/N=C/c3ccccc3[N+](=O)[O-])c3ccccc3n2)cc1	10	89*	4	14	0	31
C=CCSc1nnc(NC(=O)CCNC(=O)c2ccccc2Cl)s1	4	0	.	.	.	.
C#Cc1ccc(NC(=O)C2(C)CCN2C(=O)Cc2ccc(C(C)C)cc2)cc1 (centres undefined)	14	52*	.	.	.	.
CC(C)C(=O)NC(c1cccs1)c1cc([N+](=O)[O-])c2cccnc2c1O (centres undefined)	44*	38	20	18	5	7
Nc1ccc2c(c1)C(=O)C(=O)c1ccccc1-2	142*	97*	89*	98*	97*	33
Nc1n[nH]c(N)c1N=Nc1ccc(F)cc1	41*	2	15	6	-5	15
CCOC(=O)C(=O)Nc1cc(C)on1	-9	-18	-6	-4	-8	16
Nc1ccc(N2CCN(c3ccc(Cl)c(Cl)c3)CC2)cc1	41*	17	4	7	-9	23
COc1cccc(/C=N/Nc2nc3ccccc3n3cnnc23)c1O	14	54*	-22	-7	-17	34
COc1ccc(CC(=O)NNS(=O)(=O)c2cccc([N+](=O)[O-])c2)cc1OC	14	10	-7	-5	3	.
O=C(O)CC(c1ccccc1)N1C(=O)c2ccccc2C1=O (centres undefined)	11	-15	-1	5	2	.
SMILES	SENP8 block-1	TRAIL sens C8	SENP6 inh	SENP7 block	SENP8 block-2	PPC-1+TRAIL kill
CC1=C(C(=O)N2CCCCCC2)CC(CC(=O)NCCc2ccccn2)C(=O)N1CCC1=CCCCC1 (centres undefined)	13	-5	.	.	.	.
O=C1NCCCC1C(=O)N/N=C/c1cc([N+](=O)[O-])ccc1O (centres undefined)	45*	9	-15	4	3	-14
CC(C)S(=O)(=O)c1nsc2nc(=O)c(/C=C3\C=Nc4ccccc43)c(N)n12	-138	-10	2	12	7	4
CC[C@H](C)[C@@H](CO)NC(=O)[C@H]1O[C@@H](n2ccc(N)nc2=O)[C@H](O)[C@@H]1O	16	-1	.	.	.	.
CC(C)Oc1ccc(CNC(=O)Cn2ccc3cc(S(=O)(=O)N4CCCC4)ccc32)cc1	-4	-3	-7	-3	-6	.
Cc1ccc2nc(-c3cc(-c4ccccc4)no3)cn2c1	-233	57*	44	90*	32	33
O=C(CN1C(=O)S/C(=C/c2ccc(N3CCOCC3)cc2)C1=O)N1CCOCC1	-30	61*	0	2	-6	49
CCn1c(CSc2nc3ccccc3n2C)nc2ccccc21	-7	-7	-32	9	-4	7
CCCCNC(=O)c1onc(CSc2ccc(C(C)C)cc2)c1C(=O)O	-4	11	.	.	.	-16
CC(C)(C)c1cc(NC(=O)c2cccs2)no1	2	45	89*	95*	88*	.
O=C(Nc1ccc(OCC(F)(F)C(F)F)c(C(F)(F)F)c1)c1ccc(Cl)cc1	29	77*	-14	-2	-2	.
CCOC(=O)N1N=C(c2ccc(OC)cc2)CC1(O)C(F)(F)F (centres undefined)	7	10	21	-6	-9	30
Oc1ccc(/C=N/N(c2ccccc2)c2ccccc2)c(O)c1O	32*	5	12	5	10	.
CCc1ccc(CNC(=O)Cc2ccc(NC(=O)C3=C(C)OCCS3)cc2)cc1	11	53*	-4	9	-8	.
O=C1NN=C2CCCCCCC12 (centres undefined)	18	-4	.	.	.	.
N=C1/C(=C\c2ccc(-c3cccc(C(=O)O)c3)o2)C(=O)N=C2SC=C(c3ccccc3)N12	-80	-3	79*	-3	46	9
O=C(Nc1nc(-c2ccccn2)cs1)c1ccc2c(c1)OCCO2	-12	51*	3	-1	7	49
CCOC(=O)Cc1csc(NC(=S)NC(=O)c2ccc(C)cc2)n1	21	82*	11	2	-9	27
CN(CC(=O)Nc1ccc(F)cc1)C(=O)c1ccc(OCc2ccccc2)cc1	1	0	-9	-11	-11	.
O=S(=O)(Nc1nc2ccccc2nc1N1CCc2ccccc2C1)c1ccc(Cl)cc1	-235	48	37	58*	0	-35
CC(CCc1ccccc1)NC(=O)CN1CCSc2ccccc21 (centres undefined)	15	5	-10	-2	-6	14
CCOc1ccc(NS(=O)(=O)c2cc(C(=O)NCCN3CCOCC3)ccc2C)cc1	-1	-20	-1	-3	3	.
COc1ccc(Cc2nnc(N/N=C/c3ccc(O)cc3)[nH]c2=O)cc1OC	10	61*	-3	-12	-9	28
O=C(Nc1nnc(-c2ccc(Br)cc2)o1)c1ccco1	-51	54*	-8	7	-5	.
C=CCONC(=O)c1cc(OCC(F)(F)F)ccc1OCC(F)(F)F	23	13	-3	1	6	15
